Several values for one entry are separate records, joined by “and”; a condition that tells them apart may be missing. Equal entries are not always repeated. Inconclusive results are not listed. A structure can be active in one record and inactive in another. Activity calls are given as the source filed them. Unless noted, calls come from the whole dose curve; as a rule, active = well fitted curve in the direction sought with a large enough effect in the repeat runs; inconclusive = weak or mixed curves; inactive = no such curve, though single readings can be large; an effect the other way counts as inactive or inconclusive.
What was measured:
[1] = target: Thyrotropin receptor (Homo sapiens) (UniProt P16473); assay: qHTS assay to identify small molecule agonists of the thyroid stimulating hormone receptor (TSHR) signaling pathway (AID 1224843; calls by dose curve; note: % is set by controls: 0 for no effect and ±100 for the full control effect; nearly all actives have a fitted effect of over 45% in size)
Chain of Thyrotropin receptor (Homo sapiens) (P16473 whole entry, looked up): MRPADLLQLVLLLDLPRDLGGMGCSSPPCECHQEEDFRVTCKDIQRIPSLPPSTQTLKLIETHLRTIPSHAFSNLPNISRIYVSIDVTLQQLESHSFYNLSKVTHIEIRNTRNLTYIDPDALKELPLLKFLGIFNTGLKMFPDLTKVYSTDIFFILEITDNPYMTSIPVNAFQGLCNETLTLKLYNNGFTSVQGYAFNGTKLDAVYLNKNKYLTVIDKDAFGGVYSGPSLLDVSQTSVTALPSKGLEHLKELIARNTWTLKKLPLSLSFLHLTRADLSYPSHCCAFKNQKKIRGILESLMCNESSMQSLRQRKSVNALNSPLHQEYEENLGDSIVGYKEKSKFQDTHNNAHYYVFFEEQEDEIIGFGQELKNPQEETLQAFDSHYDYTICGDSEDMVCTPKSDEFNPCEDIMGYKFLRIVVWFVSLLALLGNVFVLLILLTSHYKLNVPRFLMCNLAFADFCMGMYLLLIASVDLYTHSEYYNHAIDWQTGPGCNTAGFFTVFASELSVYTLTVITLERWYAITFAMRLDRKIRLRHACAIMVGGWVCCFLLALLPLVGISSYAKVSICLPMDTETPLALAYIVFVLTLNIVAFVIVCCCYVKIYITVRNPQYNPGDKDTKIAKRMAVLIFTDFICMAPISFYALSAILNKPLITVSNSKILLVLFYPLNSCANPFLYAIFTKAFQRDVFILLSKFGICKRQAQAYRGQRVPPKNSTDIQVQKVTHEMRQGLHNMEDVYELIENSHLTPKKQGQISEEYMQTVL
Summary of the method: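 Steps: seed 800 TSHR-HEK293 cells per well; add test compound and hold 30 min at ambient temperature; dispense cAMP-d2 then anti-cAMP cryptate; incubate 1 h at ambient; measure fluorescence intensity.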

[2] = qHTS assay to identify small molecule agonists of H2AX (AID 1224845; active = well fitted activation curve with a large enough effect in the signal ratio in the repeat runs, not every such curve was filed as active; the % refers to the signal ratio; note: % is set by controls: 0 for no effect and ±100 for the full control effect)
Summary of the method: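 Wild-type CHO-K1 cells, plated overnight, exposed 3hr at 37C to 15 concentrations (0.76% DMSO final). Lysed, then HTRF anti-pH2AX (S139) cryptate and anti-H2AX-d2 antibodies, 24 hr room temperature; 665/620 nm emission read.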

[3] = qHTS RealTime-Glo MT Cell Viability Assay in HEK293 cells - 32 hour (AID 1224868); note: nearly all actives have a fitted effect of over 50% in size; note: potency is the fitted concentration of half-maximal effect
Summary of the method: (§1)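 Quantitative high-throughput screen of the Tox21 10K library in HEK293: cells and RealTime-Glo reagents plated together, compound added at 5 h, luminescence monitored through 40 h at 37 C.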

[4] = A CellTox Green Cytotoxicity Assay to monitor cytotoxicity in HEK293 cells - 0 hour (AID 1224869); note: nearly all actives have a fitted effect of over 50% in size; note: potency is the fitted concentration of half-maximal effect; for Cytotoxicity: % is set by controls: 0 for no effect and ±100 for the full control effect
Summary of the method: (§2)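 HEK293 cells, 600/well, were preincubated 5 hours and then exposed to compounds at 37 C for up to 40 hours. A cell-impermeant cyanine dye staining dead-cell DNA was read by fluorescence at 0, 8, 16, 24, 32 and 40 h time points.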

[5] = qHTS RealTime-Glo MT Cell Viability Assay in HepG2 cells - 40 hour (AID 1224870); note: % is set by controls: 0 for no effect and ±100 for the full control effect; nearly all actives have a fitted effect of over 50% in size
Summary of the method: (§3)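 HepG2 cells (600/well) mixed with RealTime-Glo MT reagent, settled 5 h at 37 C/5% CO2 before compound addition. Nonlytic NanoLuc luminescence from viable-cell prosubstrate reduction read repeatedly during 40 h treatment at 37 C.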

[6] = A CellTox Green Cytotoxicity Assay to monitor cytotoxicity in HEK293 cells - 40 hour (AID 1224871); note: nearly all actives have a fitted effect of over 45% in size; note: potency is the fitted concentration of half-maximal effect
Summary of the method: as §2

[7] = qHTS RealTime-Glo MT Cell Viability Assay in HEK293 cells - 16 hour (AID 1224872); note: nearly all actives have a fitted effect of over 50% in size; note: potency is the fitted concentration of half-maximal effect
Summary of the method: as §1

[8] = qHTS RealTime-Glo MT Cell Viability Assay in HepG2 cells - 8 hour (AID 1224873); note: % is set by controls: 0 for no effect and ±100 for the full control effect; nearly all actives have a fitted effect of over 55% in size
Summary of the method: as §3

[9] = qHTS RealTime-Glo MT Cell Viability Assay in HEK293 cells - 40 hour (AID 1224874); conditions: RealTime-Glo luminescence; max response: stronger effect = lower value; note: nearly all actives have a fitted effect of over 50% in size; note: potency is the fitted concentration of half-maximal effect
Summary of the method: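 600 cells/well were plated with the nonlytic NanoLuc/prosubstrate reagent, pre-incubated 5 h, then given 23 nL of compound in DMSO. Incubation at 37 C for 40 h, with luminescence from viable-cell-reduced substrate read repeatedly from 0 h.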

[10] = A CellTox Green Cytotoxicity Assay to monitor cytotoxicity in HEK293 cells - 24 hour (AID 1224875); note: % is set by controls: 0 for no effect and ±100 for the full control effect; nearly all actives have a fitted effect of over 45% in size
Summary of the method: as §2

[11] = A CellTox Green Cytotoxicity Assay to monitor cytotoxicity in HepG2 cells - 16 hour (AID 1224876); note: nearly all actives have a fitted effect of over 45% in size; note: potency is the fitted concentration of half-maximal effect
Summary of the method: (§4)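 HepG2 cells, 600/well, preincubated 5 h with CellTox Green dye, then exposed to Tox21 compounds in DMSO at 37 C for up to 40 h. Dead-cell DNA fluorescence read at the indicated time point.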

[12] = qHTS RealTime-Glo MT Cell Viability Assay in HepG2 cells - 32 hour (AID 1224877); note: % is set by controls: 0 for no effect and ±100 for the full control effect; nearly all actives have a fitted effect of over 55% in size
Summary of the method: (§5)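 Compound treatment began 5 h after plating HepG2 cells (600/well) with NanoLuc luciferase and prosubstrate. Plates stayed at 37 C for 40 h; luminescence was captured at six time points, 0 h through 40 h.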

[13] = A CellTox Green Cytotoxicity Assay to monitor cytotoxicity in HepG2 cells - 24 hour (AID 1224878); note: nearly all actives have a fitted effect of over 45% in size; note: potency is the fitted concentration of half-maximal effect; for Cytotoxicity: % is set by controls: 0 for no effect and ±100 for the full control effect
Summary of the method: as §4

[14] = A CellTox Green Cytotoxicity Assay to monitor cytotoxicity in HepG2 cells - 40 hour (AID 1224879); note: nearly all actives have a fitted effect of over 40% in size; note: potency is the fitted concentration of half-maximal effect
Summary of the method: as §4

[15] = qHTS assay to identify small molecule agonists of H2AX - cell viability counter screen (AID 1224847; calls by dose curve; note: top concentration of the series differs between compounds; % is set by controls: 0 for no effect and ±100 for the full control effect; nearly all actives have a fitted effect of over 30% in size)
Summary of the method: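 CHO-K1 wt, 1000 cells/well, o/n 37C; cpds 15 conc, 3 h 37C, 0.76% DMSO; CellTiter-Glo, 30 min RT, luminescence.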

[16] = qHTS assay to identify small molecule agonists of the hypoxia (HIF-1) signaling pathway (AID 1224846; active = well fitted activation curve with a large enough effect in the signal ratio in the repeat runs, not every such curve was filed as active; the % refers to the signal ratio; note: % is set by controls: 0 for no effect and ±100 for the full control effect)
Summary of the method: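 HRE-bla ME-180 beta-lactamase reporter cells in medium with 0.5% dialyzed FBS, pre-incubated 5 h then exposed to compounds 17 h at 37C, 5% CO2; reporter induction read with CCF4-AM FRET substrate.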

[17] = qHTS RealTime-Glo MT Cell Viability Assay in HepG2 cells - 24 hour (AID 1224867)
Summary of the method: as §5

[18] = qHTS assay to identify small molecule antagonists of the estrogen related receptor (ERR) signaling pathway from Tox21 library (AID 1224848)
Summary of the method: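 Luminescent reporter read-out (ONE-Glo) from NTP's ERR cell line after 18 h treatment at 37 C with DMSO-dissolved Tox21 compounds; cells pre-plated 6 h beforehand at 2,000 per well.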

[19] = qHTS assay to identify small molecule agonists of the estrogen related receptor (ERR) signaling pathway from Tox21 library (AID 1224849; calls by dose curve; note: % is set by controls: 0 for no effect and ±100 for the full control effect; nearly all actives have a fitted effect of over 15% in size); conditions: ERR reporter cell line, ONE-Glo luciferase, 18 h
Summary of the method: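 ERR reporter cells (NTP line) pre-incubated 6 hours at 37 C, then exposed to compounds for 18 hours at 37 C. ONE-Glo luciferase luminescence was read after 30 minutes at room temperature.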

CC(=O)O[C@]1(C(C)=O)CC[C@H]2[C@@H]3C=C(Cl)C4=CC(=O)[C@@H]5C[C@@H]5[C@]4(C)[C@H]3CC[C@@]21C
inactive: Potency [1] | outcome [2] | Potency [4] | Potency [5] | Potency [6] | Potency [8] | Potency [10] | Potency [11] | Potency [12] | Potency [13] | Potency [14]
21.9 µM (active) and inactive: Potency [7]
24.5 µM (active) and inactive: Potency [3]
active: Potency [9] 21.9 µM

CC(C)(C)NC(=O)[C@H]1CC[C@H]2[C@@H]3CC[C@H]4NC(=O)C=C[C@]4(C)[C@H]3CC[C@]12C
inactive: Potency [15] | Potency [3] | Potency [4] | Potency [5] | Potency [6] | Potency [7] | Potency [8] | max response [9] -25.2% and -19.5% | Potency [10] | Potency [11] | Potency [12] | Potency [13] | Potency [14]

OC1CCCCCCCCCCC1
inactive: Potency [1] | Potency [16] | Potency [15] | Potency [17] | Potency [3] | Potency [5] | Potency [7] | Potency [8] | max response [9] -5.96% and 2.11% | Potency [12]
inactive and 43.6 µM (active): Potency [4] | Potency [6]
active: Potency [11] 38.9 µM | Potency [13] 49.5 µM and 43.6 µM | Potency [14] 49.5 µM

CN(C)CCN(Cc1cccs1)c1ccccn1
inactive: Potency [1] | outcome [2] | Potency [15] | Potency [17] | Potency [3] | Potency [4] | Potency [5] | Potency [6] | Potency [7] | Potency [8] | max response [9] -22.8% and -7.6% | Potency [10] | Potency [11] | Potency [12] | Potency [13] | Potency [14]

OCCO
inactive: Potency [1] | Potency [16] | Potency [15] | Potency [3] | Potency [4] | Potency [5] | Potency [6] | Potency [7] | Potency [8] | max response [9] -5.99% and -0.466% | Potency [10] | Potency [12] | Potency [13] | Potency [14]

Cc1ccc(C(=O)c2cc(O)c(O)c([N+](=O)[O-])c2)cc1
49 µM (active) and inactive: Potency [14]
active: Potency [18] 30.6 µM and 26.6 µM | Potency [9] 49 µM
inactive: Potency [1] | Potency [16] | Potency [15] | activity change, positive = activation ([19]; at 42.5 µM (top of the series)) -49.4% | activity change, positive = activation ([19]; at 92.4 µM (top of the series)) -70.9% | Potency [17] | Potency [3] | Potency [4] | Potency [5] | Potency [6] | Potency [7] | Potency [8] | Potency [10] | Potency [11] | Potency [12] | Potency [13]

— PubChem BioAssay (Tox21)
